# Experimental data: PMC7819943, “Rice protein-binding microarrays: a tool to detect cis-acting elements near promoter regions in rice”
# Over roughly 68,000 sequences, “fluorescence intensity (a.u.)” has its median near 9,100; the highest 2% begin near 16,000. The sample as a whole holds a higher share of the highest values than the screen did.
# Molecular target: OsWRKY34 (Oryza sativa, UniProt Q0JBA9 1-250)
# Experiment: protein-binding microarray (RPBM); PBS, 2% BSA, 51.3 ng/ul salmon testes DNA, 50 uM zinc acetate, 200 nM TF, 25 C, 1 h; high values mean tight binding
# Conditions: protein: recombinant; tags: N-terminal polyhistidine and DsRed monomer fusion (pET32a); label: CyDye5-dUTP incorporated in the synthesized complementary strand; 3' TTTTT single-stranded linker to array surface; dsDNA, one strand shown
# Summary of the method: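 A custom Agilent array was converted to double-stranded form by primer extension with Cy5-dUTP and blocked with 2% BSA. Protein at 200 nM in PBS with 2% BSA, salmon testes DNA and 50 µM zinc acetate was applied for 1 h at 25 °C, followed by washing. The proteins were polyhistidine–DsRed N-terminal fusions of transcription factors, expressed in E. coli BL21-CodonPlus and Ni–NTA-purified. The binding signal is per-feature fluorescence intensity (arbitrary units) from an Axon 4000B scanner.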
# OsWRKY34, sequence (Q0JBA9 entry or part of it): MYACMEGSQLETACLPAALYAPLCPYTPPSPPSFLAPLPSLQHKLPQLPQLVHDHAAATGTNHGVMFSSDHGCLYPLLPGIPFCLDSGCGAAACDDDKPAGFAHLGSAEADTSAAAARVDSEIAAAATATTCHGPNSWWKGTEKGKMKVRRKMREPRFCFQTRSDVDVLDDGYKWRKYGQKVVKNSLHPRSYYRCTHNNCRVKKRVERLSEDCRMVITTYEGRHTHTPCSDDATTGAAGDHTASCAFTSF
row,Sequence,binding signal
1,GCGGGGTGCGAGTGGATGGGTGGGCGTAGCGCGTGTCGTGCGGAGTCACCTAGTGCAG,10400 fluorescence intensity (a.u.)
2,CTCTCTTGCCTCTCCTGTCTCTTTCTCGGATTTTTCTCATCGGAGTCACCTAGTGCAG,9020 fluorescence intensity (a.u.)
3,CCTCCTCTCCCTTTTCTGCTGTTTCTCTCTCTCACACACTCGGAGTCACCTAGTGCAG,8470 fluorescence intensity (a.u.)
4,TGGTTTTTCATTTTGTGTGCGTGTGCACGTTTGTGTGGGGCGGAGTCACCTAGTGCAG,12700 fluorescence intensity (a.u.)
5,ACCATCTTATTTAACGTAAAATATTTAATTTTCATTTTTACGGAGTCACCTAGTGCAG,8480 fluorescence intensity (a.u.)
6,GGGGAGTTGGGATTTTTGGCGATGTGGGTTTCGTACACCGCGGAGTCACCTAGTGCAG,9870 fluorescence intensity (a.u.)
7,TTTATTGTTGTTTTTGGGTTGGTTTGGTTTGATTCCGATGCGGAGTCACCTAGTGCAG,9120 fluorescence intensity (a.u.)
8,TATCCGGTTTTCTGGTTGAGGGGTATGAATTAGATTCGACCGGAGTCACCTAGTGCAG,10200 fluorescence intensity (a.u.)
9,TTGGGTTTAGGGCGGTAATTCGGTTGACCGCGATAGTTCACGGAGTCACCTAGTGCAG,12400 fluorescence intensity (a.u.)
10,GGTTAGGTTTTTTTATAGAGGGAGTAGTATGCAATTATTTCGGAGTCACCTAGTGCAG,9450 fluorescence intensity (a.u.)
11,AGGGATAGATTGGCTTAGGGGCGGGTGGGTCTAGAGATTTCGGAGTCACCTAGTGCAG,27000 fluorescence intensity (a.u.)
12,ATCATATGAACACGTTATCTTTTTATTTTATACCGGTTCACGGAGTCACCTAGTGCAG,8840 fluorescence intensity (a.u.)
13,CGTTCGCGTTTCGGTTTGACCGCGCGTCTCGCCTAGATTTCGGAGTCACCTAGTGCAG,8650 fluorescence intensity (a.u.)
14,GTGTAACTTGTTTTGCTAGGGTTTTTGATTGCTTTTTACTCGGAGTCACCTAGTGCAG,12000 fluorescence intensity (a.u.)
15,CTTTCCGTCGCGTCTCGTCTTCTCATGGTTGCAACTCTCCCGGAGTCACCTAGTGCAG,18100 fluorescence intensity (a.u.)
16,CGTTGGAAAGCTACTGTTTTGACCCGTTCACACCACTACGCGGAGTCACCTAGTGCAG,9680 fluorescence intensity (a.u.)
17,GCAGCAGGGAGGTGGGGCGCAGGAGGAAGAAGAAGAGGGACGGAGTCACCTAGTGCAG,13300 fluorescence intensity (a.u.)
18,TTTCGTCAGCTGATCGTATATTGACCTTTTCTGTCTCTGTCGGAGTCACCTAGTGCAG,10500 fluorescence intensity (a.u.)
19,TGTGCCCGCTGCGCCAAGGGCTACGCCGTCCAGTCCGACTCGGAGTCACCTAGTGCAG,48500 fluorescence intensity (a.u.)
20,CATCTATGACCCATTTTTTTTTATTTGACTGATACCCATCCGGAGTCACCTAGTGCAG,9760 fluorescence intensity (a.u.)
21,CAAATTATGAGCCTGTTCACTTTGATGCTCTTTTCAACCACGGAGTCACCTAGTGCAG,8320 fluorescence intensity (a.u.)

row,Sequence,binding signal
1,ATACAACTTCGTCTGGCGCCCTCAATCGATCTCGCTCTATCGGAGTCACCTAGTGCAG,9870 fluorescence intensity (a.u.)
2,CGGTGTCGGATTTTTGGTTGGTTGACGGGGTTTGTGAGGTCGGAGTCACCTAGTGCAG,17500 fluorescence intensity (a.u.)
3,TTTTATAAATTCGAGCGTGTGCGGGTTTCGTTTTCTCACTCGGAGTCACCTAGTGCAG,9840 fluorescence intensity (a.u.)
4,GGCTCGTCGGAGTAGGGGCGCTCGGGGTATGGGGCTCGGCCGGAGTCACCTAGTGCAG,20400 fluorescence intensity (a.u.)
5,TTCACACCGTCGTATTTGCCACTTTACTGACGCTCGAAGCCGGAGTCACCTAGTGCAG,8060 fluorescence intensity (a.u.)
6,TACTGTCTGTCAACACACTTCATGATTTCTCATCAAATATCGGAGTCACCTAGTGCAG,10400 fluorescence intensity (a.u.)
7,TTCCTATGTTTTTCCTGTGTTTTGTAATTCTCTGTTTTACCGGAGTCACCTAGTGCAG,10600 fluorescence intensity (a.u.)
8,ATTTTTATAGTATTACATCTACGTGTAAAGTTTCATCTTTCGGAGTCACCTAGTGCAG,8260 fluorescence intensity (a.u.)
9,CAATTTTAGTTCAATCTTGGGTGTTTTCGCATGGTTCTCTCGGAGTCACCTAGTGCAG,8180 fluorescence intensity (a.u.)
10,CCTCAACCGTGACTCAGTTATTCAGTTCGACACCCAGCCGCGGAGTCACCTAGTGCAG,8070 fluorescence intensity (a.u.)
11,GTGTGGGTGGCAGGGTGTGTTGAGGAGGTGCCCGCGTTGCCGGAGTCACCTAGTGCAG,10300 fluorescence intensity (a.u.)
12,CGTTTGTTGGGTGCGGCGGGCGGGGAGGAGCTCGTGAATGCGGAGTCACCTAGTGCAG,19600 fluorescence intensity (a.u.)
13,GCTGTGGTCATGGACAGGGGACGGGCTGGGGTCGTCGCGCCGGAGTCACCTAGTGCAG,8090 fluorescence intensity (a.u.)
14,TGTCACATTCGTCTCCGGTCCGTACGTTGCTGTATTTTAGCGGAGTCACCTAGTGCAG,17100 fluorescence intensity (a.u.)
15,TTTGTTGGTGTTATGTTGACTTTTTTTTGGGAACATTACTCGGAGTCACCTAGTGCAG,17400 fluorescence intensity (a.u.)
16,ACCCTAGCCACCCCGCGTCGCCCGCCTCGGCGCGCCCAAACGGAGTCACCTAGTGCAG,9260 fluorescence intensity (a.u.)
17,ATTGTCTTGGCTGCTGTCTTTATAGTATTCACTCATCTGCCGGAGTCACCTAGTGCAG,18500 fluorescence intensity (a.u.)
18,GCGGCCAGGCCACCTCCAGCTCTTTTCACTCCTGGCTAACCGGAGTCACCTAGTGCAG,9500 fluorescence intensity (a.u.)
19,AAAGATCGCTTTTTCCGTGGTAGGCTTCTCCATTTTATTTCGGAGTCACCTAGTGCAG,10700 fluorescence intensity (a.u.)
20,ATCCATTTCCAGCTTCGTCTTCATCTTGGCTTGGCGCGCTCGGAGTCACCTAGTGCAG,17800 fluorescence intensity (a.u.)
21,ATTGGATCCGGGGAGGAGGAGGTGGGGTTCGGTTTCGTGCCGGAGTCACCTAGTGCAG,11600 fluorescence intensity (a.u.)
